Here are results for 39 molecules from PubChem BioAssay (EPA / NIEHS).

Molecules are shown by their SMILES. Active and inactive are the calls of the source. How the source made its calls: active means hit-call score of the fitted dose curve at least 0.9, where 1 is the maximum; inactive means score below 0.9.

This assay can be described thus: BSK_3C_Vis: BioMAP Diversity Plus: 3C Assay for Morphology Visualization (AID 2283025).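 Further: fitted both ways so gain or loss versus DMSO counts.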 As to conditions: primary human endothelial cells (HUVEC). The method, then: BSK_3C is a cell-based, multiplexed-readout assay that uses umbilical vein endothelium, a human vascular primary cell, with measurements taken at 24 hours after chemical dosing in a 96-well plate.BSK_3C_Vis is an assay component measured in the BSK_3C assay. It measures NA related to cell morphology using light microscopy technology.Data from the assay component BSK_3C_Vis was analyzed into 1 assay endpoint. This assay endpoint, BSK_3C_Vis, was analyzed with bidirectional fitting relative to DMSO as the negative control and baseline of activity. Using a type of morphology reporter, gain or loss-of-signal activity can be used to understand changes in the background control. Furthermore, this assay endpoint can be referred to as a secondary readout, because this assay has produced multiple assay endpoints where this one serves a background control function. To generalize the intended target to other relatable targets, this assay endpoint is annotated to the cell morphology intended target family, where the subfamily is cell conformation.
The levels of cell surface (or secreted, indicated by the prefix "s") biomarker endpoints were measured by ELISA. Overt cytotoxicity to cells in confluent adherent cultures (all systems other than the BT system) was assessed by measuring total protein levels using sulforhodamine B (SRB) staining in parallel cultures at the time of biomarker measurements, indicated as SRB endpoints. For proliferation assays for adherent cell types, individual cell types are cultured at sub-confluence and relative cell numbers quantified by SRB staining at time points optimized for each system (48 h: 3C and CASM3C systems; 72 h: BT and HDF3CGF systems; 96 h: SAg system). SRB was performed by staining cells with 0.1% SRB after fixation with 10% TCA and reading wells at 560 nm.Viability and proliferation of PBMC (T cells) was quantified by Alamar Blue reduction for the SAg and BT systems. For PBMC viability (referred to as PBMC Cytotoxicity within the assay endpoint names), cells were plated (75,000/well in a 96-well plate) and then chemical samples added for 1 h before addition of activators, SEB and TSST-1 (20 ng/mL final concentration each). Cells were incubated for 90 h. Then, Alamar Blue (20 uL/well) (Invitrogen, Cat DAL1100) was added for 6 h, and the plates were read with a fluorescence microplate reader at 546/580 nm (excitation/emission). For PBMC proliferation, cells were plated and activated as above but incubated for only 16 h prior to addition of Alamar Blue. Plates were read after 6 h.
For `CS(=O)(=O)c1ccc(C2=C(c3ccccc3)C(=O)OC2)cc1`, the result was inactive.

On to `O=C1OC[C@H](Cc2cccc(O)c2)[C@H]1Cc1cccc(O)c1`, for which the outcome was inactive.

Consider `c1ccc(Oc2ccccc2)cc1`, for which the AC50 (in general, the concentration giving half of the maximal activity seen) was 37.8 µM (active).

As for `CCC(C)c1cc([N+](=O)[O-])cc([N+](=O)[O-])c1OC(=O)OC(C)C` (centres undefined), the AC50 is 12 µM (active).

As to `O=C1c2ccccc2C(=O)c2c(O)ccc(O)c21`, the AC50 is 13.6 µM (active).

On to `CCCCN(CCCC)C(=O)N(CCCC)CCCC`, for which the concentration at half-maximal activity (AC50) was 2.98 µM (active).

Turning to `CS(=O)(=O)OCCCCOS(C)(=O)=O`, the result was inactive.

Regarding `CCCCCCCCCCCCCCCC(=O)OC/C=C(C)/C=C/C=C(C)/C=C/C1=C(C)CCCC1(C)C`, the AC50 is 38.9 µM (active).

For `CN(C)C(=O)Nc1ccc(Oc2ccc(Cl)cc2)cc1`, the result was inactive.

Consider `CC(=O)c1c(C)c([N+](=O)[O-])c(C(C)(C)C)c([N+](=O)[O-])c1C`, for which the result was inactive.

In the case of `CC(C)(C)CC(C)(C)c1ccc(OCCOCC[N+](C)(C)Cc2ccccc2)cc1`, the AC50 was 9.69 µM (active).

Regarding `C=C(C)C(=O)OCCOCCOCCOCCOC(=O)C(=C)C`, the outcome was inactive.

As for `C=C(C)C(=O)OCC(CC)(COC(=O)C(=C)C)COC(=O)C(=C)C`, the result was inactive.

With `IC(I)I`, the result was inactive.

Turning to `CC(C=O)Cc1ccc(C(C)(C)C)cc1` (centres undefined), the AC50 is 37.8 µM (active).

Consider `CC(=O)Nc1ccc(C(=O)CCl)cc1`, for which the concentration at half-maximal activity (AC50) was 4.8 µM (active).

Regarding `COc1ccc(OC)c(N=Nc2c(O)ccc3ccccc23)c1`, the AC50 was 13 µM (active).

In the case of `C[C@@H]1CCN(C(=O)[C@H](CCCN=C(N)N)NS(=O)(=O)c2cccc3c2NC[C@H](C)C3)[C@@H](C(=O)O)C1`, the result was inactive.

As for `C1=CC2C3C=CC(C3)C2C1` (centres undefined), the result was inactive.

Consider `Oc1c(Cl)cc(Cl)c(Cl)c1Cc1c(O)c(Cl)cc(Cl)c1Cl`, for which the AC50 was 13.7 µM (active).

Regarding `Clc1cc(Cl)c(-c2c(Cl)c(Cl)cc(Cl)c2Cl)cc1Cl`, the AC50 was 19.9 µM (active).

`CCN(CC)C(=O)N(CC)CC`: the result was inactive.

For `COc1ccc(CCN2CCC(Nc3nc4ccccc4n3Cc3ccc(F)cc3)CC2)cc1`, the half-maximal activity concentration (AC50) is 0.743 µM (active).

As to `C=C(C)[C@H]1CC=C(C)C(=O)C1`, the outcome was inactive.

In the case of `c1ccc(CCc2ccccc2)cc1`, the AC50 was 8.8 µM (active).

For `CC1(C)C2=CCCC(C)(C)[C@]23CC[C@H]1C3`, the AC50 is 37.4 µM (active).

`c1ccc2cc(Nc3ccc(Nc4ccc5ccccc5c4)cc3)ccc2c1`: the AC50 is 8.8 µM (active).

As for `CC=Cc1ccc(OCC)c(O)c1`, the outcome was inactive.

As for `CCCCCC(C=O)=Cc1ccccc1`, the AC50 is 37.8 µM (active).

Take `Cc1cc(CCC(=O)OCCOCCOCCOC(=O)CCc2cc(C)c(O)c(C(C)(C)C)c2)cc(C(C)(C)C)c1O`: the outcome was inactive.

As for `C=C(C)C(=O)OCCOCCOCCOC(=O)C(=C)C`, the result was inactive.

Turning to `O=C1OC2(c3ccccc31)c1ccc(O)c(Br)c1Oc1c2ccc(O)c1Br`, the AC50 is 37.5 µM (active).

`CSCCC=O`: the result was inactive.

Turning to `CN(C)C(=S)SC(=S)N(C)C`, the AC50 was 39.2 µM (active).

For `CC(C)(N=C=O)c1cccc(C(C)(C)N=C=O)c1`, the outcome was inactive.

Take `CN(c1nccc(=O)[nH]1)C1CCN(c2nc3ccccc3n2Cc2ccc(F)cc2)CC1`: the result was inactive.

Consider `CC(=O)C1(C)CC2=C(CCCC2(C)C)CC1C` (centres undefined), for which the AC50 was 8.8 µM (active).

Turning to `CCCCOC(=O)CCCCCCCC(=O)OCCCC`, the outcome was inactive.

With `COc1cc(Cl)c(OC)cc1N`, the outcome was inactive.
